Screening data from PubChem.
Only some compounds are listed: those with a hit (about 4.7% of all), similar ones and a draw of the others.
EBI2 block: EBI2 (human) antagonism | P32249 | EBI2 beta-arrestin recruitment, luminescence, 7a,25-OHC stimulated | inhibition, % at 5 µM | actives 0.81% (n = 360,000); in the data active = inhibition above about 38%;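 also: enzyme fragment complementation signal reports receptor beta-arrestin coupling in cells; 0% = agonist plus DMSO wells and 100% = wells without agonist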
Target sequence (P32249 whole entry, looked up, the tested form may be a part): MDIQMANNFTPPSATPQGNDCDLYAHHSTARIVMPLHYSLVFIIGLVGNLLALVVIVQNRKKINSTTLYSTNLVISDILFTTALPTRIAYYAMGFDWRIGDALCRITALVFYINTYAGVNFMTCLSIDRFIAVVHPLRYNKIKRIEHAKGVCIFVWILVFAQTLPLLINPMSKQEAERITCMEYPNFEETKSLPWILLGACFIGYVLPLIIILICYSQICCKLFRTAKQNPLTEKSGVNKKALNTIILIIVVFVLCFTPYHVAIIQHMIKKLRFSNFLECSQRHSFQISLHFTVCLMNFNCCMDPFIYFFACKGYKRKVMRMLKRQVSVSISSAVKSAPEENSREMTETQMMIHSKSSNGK
TIM10 inh: growth inhibitors of TIM10 yeast strain; S. cerevisiae TIM10 strain growth, BacTiter-Glo luminescence, 24 h; inhibition, % at 10 µM; actives 1.4% (n = 330,000); AID 463195;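 active = inhibition of 40% or more at the single tested concentration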;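 also: wild-type TIM10 isogenic control strain grown at permissive 25 °C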
SKKanGAS inh: blocks kanamycin growth of S. pyogenes SKKanGAS strain. BacTiter-Glo, 6 h. inhibition, % at 7.5 µM. actives 1.3% (n = 300,000);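 active = mean replicate score, as percent of positive control median, at least 50; inconclusive = mean below 50 but one replicate at or above 50; inactive = mean and every replicate below 50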;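 also: strain carries kanamycin resistance gene driven by streptokinase promoter and grows in 40 µg/ml kanamycin; loss of luminescence reflects streptokinase promoter inhibition or plain growth inhibition; 0% = median of DMSO wells and 100% = positive control at its reference dose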
PfHsp90 yeast 2: growth inhibition of yeast expressing Plasmodium Hsp90 | S. cerevisiae expressing PfHsp90, BacTiter-Glo ATP, 48 h; yeast lacking PDR1 and PDR3 efflux regulators | inhibition, % at 9.4 µM | actives 0.32% (n = 310,000) | AID 504621;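 active = every replicate shows inhibition above about 80%, whatever the replicate mean, limit read from the data; inconclusive = mean inhibition reaches the set limit but some replicate falls short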;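 also: 0% = DMSO neutral controls and 100% = 20 µM radicicol positive controls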
tim23-1 inh: inhibits growth of tim23-1 mutant yeast. S. cerevisiae tim23-1 growth, BacTiter-Glo luminescence, 24 h. AID 463212. actives 1.3% (n = 330,000). inhibition, % at 20 µM;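 active = growth inhibition of the mutant yeast at or above 50%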;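 also: temperature-sensitive mutant grown at 25 °C; plate controls were DMSO-treated mutant yeast for no effect and medium wells lacking yeast for full effect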
tim10-1 inh: inhibits growth of tim10-1 mutant yeast. S. cerevisiae tim10-1 ts strain growth, BacTiter-Glo, 24 h. inhibition, % at 20 µM. actives 2.2% (n = 330,000);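 active = inhibition of at least 40%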;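 also: mutant grown at 25 °C; 0% = DMSO wells with yeast and 100% = wells holding no yeast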
tim10-1 conf: confirmation of tim10-1 mutant yeast growth inhibitors; shares compounds with tim10-1 inh; S. cerevisiae tim10-1 ts strain growth, BacTiter-Glo, 24 h; inhibition, % at 20 µM; actives 56% (n = 7,400); AID 463213;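 active = inhibition of yeast growth at or above a set limit in either of two repeat tests at 20 µM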;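 also: tim10-1 mutant grown at permissive 25 °C to find synthetic lethal compounds; 0% = DMSO yeast wells and 100% = medium wells without yeast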
* = called active by the depositor; u = inconclusive; x = not tested or not shown.

SMILES	EBI2 block	TIM10 inh	SKKanGAS inh	PfHsp90 yeast 2	tim23-1 inh	tim10-1 inh	tim10-1 conf
O=C(Nc1ccn(CCOC(=O)c2ccccc2)c(=O)n1)c1ccccc1	0	x	x	x	x	x	x
COc1cc2ccccc2cc1C(=O)N1CCN(c2ccccn2)CC1	37	4	1	-30	32	7	x
COc1ccc(Nc2nc(S(=O)(=O)c3ccc(C)cc3)c(Cl)s2)cc1	2	17	5	-19	30	42*	30
COc1ccc(C2(O)CC3CCC(C2)N3c2cc(C)nc(-c3ccccc3)n2)cc1 (centres undefined)	30	33	-10	9	31	42*	32*
O=[N+]([O-])c1c(NCCCO)cc(Sc2nc3ccccc3s2)c2nonc12	49*	11	78*	x	30	85*	85*
CN(CC(=O)Nc1ccc(Cl)c(Cl)c1)C1CCCCC1	5	3	0	5	14	20	x
CC(=O)N1CCN(S(=O)(=O)c2cccc(C(=O)NNC(=O)c3ccc(Br)cc3)c2)CC1	1	x	x	23	x	x	x
CSc1nnc(-c2ccc(NC(N)=S)cc2)o1	-9	8	9	-7	16	19	x
CCCCOc1ccc2ccccc2c1C=O	-5	29	9	2	45	27	x
S=C1NC(c2cccs2)=CC(c2ccc(Br)cc2)N1 (centres undefined)	20	13	2	5	39	41*	33*
CCn1c(-c2cc(-c3ccc(OC(C)C)cc3)nc3ccccc23)n[nH]c1=S	-2	30	-2	x	42	39	x
CC(C)(C)[C@H]1COC(=O)[C@@H](Cc2ccc(F)cc2)CC/C=C/C[C@@H](CC(=O)N[C@H](CO)Cc2ccccc2)C(=O)N1	-9	2	x	3	13	6	x
c1ccc(-c2cc(-c3nnc4n3N=C(c3ccc5ccccc5c3)CS4)[nH]n2)cc1	-4	10	35	-21	26	48*	8
O=C1NC(=O)/C(=C/c2cccc3ccccc23)S1	-17	12	25	-35	41	47*	35*
COc1ccc(Cl)c2c1[nH]c1nc(SCc3ccccn3)nnc12	2	26	27	-16	17	42*	25
O=c1c2ccccc2nc(SCc2cn3ccsc3n2)n1-c1ccc(F)cc1	15	18	4	-3	32	43*	19
CCc1ccc(N(C(=O)c2csnn2)C(C(=O)NC(C)(C)CC)c2cccnc2)cc1 (centres undefined)	-6	1	0	0	13	2	x
CCC(=NCCc1c(C)[nH]c2ccc(OC(F)(F)F)cc12)C1=C(O)CC(c2ccccc2)CC1=O (centres undefined)	39	-16	29	x	2	-11	x
CCc1cccc(NS(=O)(=O)c2ccc(-n3cccn3)cc2)c1	8	12	3	1	38	50*	18
N#Cc1nc(-c2ccco2)oc1N1CCc2ccccc2C1	12	15	0	25	32	44*	27
CSc1ccc2nnc(-c3cccc(F)c3)n2n1	-3	20	0	-7	48	48*	41*
CC(=O)c1cc2cccc(OC3(C)CCN(Cc4ccc(-c5ccccn5)cc4)C3)c2o1 (centres undefined)	-2	x	x	x	x	x	x
COc1ccc(-n2ncc3c2CC(C)(C)CC3NC(=O)c2oc(C)cc2C)cc1 (centres undefined)	3	14	1	-29	36	44*	11
Cc1ccc(-c2cc(C(=O)Nc3cc(C)ccc3C)[nH]n2)c(O)c1	3	-4	3	-83	-14	8	x
Cc1cc(Nc2cccc(F)c2)nc(-c2ccccc2O)n1	22	37	2	-85	33	43*	43*
SMILES	EBI2 block	TIM10 inh	SKKanGAS inh	PfHsp90 yeast 2	tim23-1 inh	tim10-1 inh	tim10-1 conf
CCOC(=O)c1c(-c2ccc(-c3ccccc3)cc2)csc1NC(=O)CNCCN(C)C	-7	-15	112*	5	48	43*	25
CCCCCOC(=O)Cc1c(O)c2ccccc2[nH]c1=O	7	12	1	-29	8	17	x
Cc1ccc(NC(=O)C(=O)NCCOc2ccc(Cl)cc2)c(C)c1	-7	-6	-8	-6	-10	5	x
C[C@H]1CCC[C@@]2(O[C@H](CCO)C[C@H](O)[C@H]2O)O1	-9	3	5	x	7	0	x
Cc1ccc(S(=O)(=O)Nc2c(C)ccc3nsnc23)cc1	0	-5	0	8	33	42*	14
CCC(C)(C)c1ccc(OCCCC[n+]2ccccc2)c(C(C)(C)CC)c1	-1	-120	x	-36	30	46*	37*
CC1CCC(NC(=O)c2cc(Cl)nc3ccccc23)CC1 (centres undefined)	10	10	x	-7	18	12	x
Cc1cccc(C(=O)O/N=C/c2c(N3CCOCC3)n(C)c3ccccc23)c1	x	25	-1	x	19	41*	15
Cc1ccc(S(=O)(=O)N2CCCN(c3nccc(C(F)(F)F)n3)CC2)cc1	-7	-9	0	1	38	18	x
Cn1nc(C(=O)NC2CCCCC2)c2c1-c1ccccc1SC2	21	-2	10	18	4	7	x
Cc1c(C(=O)NCc2ccc(F)cc2)sc(=O)n1Cc1ccc(C(=O)c2ccccc2)cc1	4	x	x	x	x	x	x
O=C(O)c1cc(/C=C/c2ccc(N3CCOCC3)c([N+](=O)[O-])c2)nc2ccccc12	6	4	20	1	22	10	x
C=C(C)COc1ccc(-c2[nH]ncc2-c2ccc(OC)c(OC)c2)c(O)c1	6	33	2	-3	36	46*	34*
CC1(C)CC2CC(C)(CN2C(=O)C23CCC(C)(C(=O)C2)C3(C)C)C1 (centres undefined)	-7	-10	-6	-4	23	43*	14
O=Cc1ccc(OC(=O)c2cc(Cl)nc3ccccc23)cc1	4	14	11	-1	27	44*	21
COc1ccc(/C(N)=N/OC(=O)CCCc2ccccc2)cc1OC	5	6	-5	6	6	29	x
COc1c(C)cc(Br)cc1C(=O)Nc1ccc(Cc2ccncc2)cc1	12	-5	11	-32	25	-17	x
CCOc1ccc(NC(=O)CC2C(=O)N(c3ccc(OC)c(Cl)c3)C(=S)N2C2CC2)cc1 (centres undefined)	-4	-21	11	13	-4	-10	x
Cc1ccc(-c2nc(C(=O)NCCCN3CCOCC3)cc3c2[nH]c2ccccc23)cc1	20	18	10	x	26	40*	32*
